Assay results published in PubChem BioAssay (NCATS).
Results filed as inconclusive are left out. Values without a mark were called inactive. Calls come from the whole dose curve; as a rule, active = well fitted curve in the direction sought with a large enough effect; inconclusive = small, poorly fitted or top-dose-only effect, or another doubt; inactive = no such curve, though single readings can be large or run the other way.

These compounds were tested against Ferritin light chain (Equus caballus) (UniProt P02791) (assay: qHTS Validation Assay for Identification of Novel General Anesthetics (AID 2323)). Settings: horse apoferritin, anesthetic-site fluorescent probe displacement; series mostly up to 76.9 µM; activity change, negative = inhibition: at the top concentration.
Procedure, shortened: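 Normalized fluorescence response, scaled between free 1-AMA and 1-AMA/apoferritin complex, fitted to a four-parameter Hill equation for concentration-effect values. Binding mix: 10 uM horse-spleen apoferritin, 50% saturated 1-AMA in PBS; read 380/535 nm after 10 min.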
% is set by controls: 0 for no effect and ±100 for the full control effect.

Sequence of Ferritin light chain (Equus caballus) (P02791 2-175 limits assumed): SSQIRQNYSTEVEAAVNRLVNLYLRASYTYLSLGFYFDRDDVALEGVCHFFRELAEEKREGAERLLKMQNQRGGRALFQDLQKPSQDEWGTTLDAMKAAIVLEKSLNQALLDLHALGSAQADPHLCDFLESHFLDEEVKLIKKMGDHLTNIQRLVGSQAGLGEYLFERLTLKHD

Q: How did the “activity change, negative = inhibition” value turn out when `CCCCN1CCC(n2c(=O)[nH]c3ccccc32)CC1` was run?
A: -1.69%

Q: With `CC(C)(C)c1ccc(S(=O)(=O)/C=C/C#N)cc1` as the compound, how does the “activity change, negative = inhibition” value read?
A: -17.3%

Q: For `Cc1cc(NC(=O)Nc2ccc3c(ccn3C)c2)sn1`, which “activity change, negative = inhibition” value is on record?
A: -8.14%

Q: With `CCN1/C(=C/C(C)=O)Sc2ccc(OC)cc21` as the compound, how does the “activity change, negative = inhibition” value read?
A: -12.6%

Q: For `CN1CCc2ccccc2Cc2[nH]c3ccccc3c2CC1`, which “activity change, negative = inhibition” value is on record?
A: 17.9%

Q: Which “activity change, negative = inhibition” value does the source give for `COc1ccccc1CNCCCCCCNCCCCCCCCNCCCCCCNCc1ccccc1OC` here?
A: -12.7%

Q: `COC1=C(OC)C(=O)c2ccccc2C1=O` was tested. Which “activity change, negative = inhibition” value did it give?
A: -13.7%

Q: Which “activity change, negative = inhibition” value does the source give for `O=C(/C=C/c1ccc(O)c(O)c1)OCCc1ccccc1` here?
A: -7.87%

Q: Which “activity change, negative = inhibition” value does the source give for `N.N.O=C(O)C1(C(=O)O)CCC1.[Pt]` here?
A: -8.09%

Q: How did the “activity change, negative = inhibition” value turn out when `CN1CCc2cc(O)c(O)cc2C(c2ccccc2)C1` (stereo not given) was run?
A: -5.59%

Q: For `c1cnc2c(c1)ccc1cccnc12`, which “activity change, negative = inhibition” value is on record?
A: -5%

Q: `Oc1cc(O)cc(/C=C/c2ccc(O)c(O)c2)c1` was tested. Which “activity change, negative = inhibition” value did it give?
A: 382%

Q: `O=C(O)[C@@H]1C[C@H](C(=O)O)N1` was tested. Which “activity change, negative = inhibition” value did it give?
A: -3.96%

Q: Which “activity change, negative = inhibition” value does the source give for `CCCN(CC1CC1)c1nc(C)nc(Nc2c(Cl)cc(Cl)cc2Cl)c1Cl` here?
A: 73.2%

Q: With `COc1ccc(NC(=O)/C=C/c2ccc(Cl)cc2)cc1` as the compound, how does the “activity change, negative = inhibition” value read?
A: -3.01%
